Only some compounds are listed: those with a hit (about 13% of all), similar ones and a draw of the others.
USP10 block = human USP10 deubiquitinase inhibition; Q14694; purified USP10, Ub-rhodamine fluorescence, 60 min; inhibition, % at 20 µM; actives 1.1% (n = 47,000); AID 1645856
USP8 inh = blocks human USP8 ubiquitin-rhodamine cleavage; purified USP8, Ub-rhodamine cleavage fluorescence, 30 min; inhibition, % at 20 µM; actives 4.2% (n = 47,000); AID 1645853
USP30 block = blocks human USP30 ubiquitin-rhodamine cleavage | Q70CQ3 | purified USP30, Ub-rhodamine cleavage fluorescence | inhibition, % at 25 µM | actives 5.3% (n = 47,000)
USP7 inh = blocks human USP7 ubiquitin-rhodamine cleavage; purified USP7, Ub-rhodamine cleavage fluorescence; AID 1645854; inhibition, % at 20 µM; actives 0.3% (n = 47,000); Q93009
USP28 inh = human USP28 deubiquitinase inhibition. AID 1645857. inhibition, % at 25 µM. purified USP28, Ub-rhodamine cleavage fluorescence, 30 min. actives 3% (n = 47,000). Q96RU2
USP17 block = blocks human USP17 ubiquitin-rhodamine cleavage | A8MUK1 | purified USP17, Ub-rhodamine cleavage fluorescence, 3 h | inhibition, % at 50 µM | actives 6.5% (n = 47,000) | AID 1645855
The depositor's hits bear a star. No stated cut-off is given here; in the data, active means inhibition above about 30%; inactive means the rest.

Screening CC(c1ccccc1)N1CCC(c2nc3ccccc3[nH]2)CC1 (centres undefined) returned USP10 block -5, USP8 inh 8, USP30 block -27, USP7 inh -2, USP28 inh -16 and USP17 block -5.
Screening Cc1cc(N2CCOCC2)nc2ccc(NC(=O)CCC(=O)NCc3ccc(F)cc3)cc12 returned USP10 block 2, USP8 inh 9, USP30 block -2, USP7 inh -4, USP28 inh -7 and USP17 block 4.
COc1cccc(C2c3[nH]c4ccccc4c3C[C@@H]3C(=O)N(CC(O)c4ccccc4)CC(=O)N23)c1 (some centres undefined) was read as USP10 block 22, USP8 inh 31*, USP30 block -40, USP7 inh 10, USP28 inh 40* and USP17 block 45*.
COc1ccc(OCC(=O)Nc2cc(C)c(O)c(-c3nc4ccccc4o3)c2)cc1 was read as USP10 block 1, USP8 inh 1, USP30 block 15, USP7 inh 4, USP28 inh 3 and USP17 block -3.
O=C(O)CSc1nnc(-c2ccc(Br)cc2)n1Cc1ccco1 was read as USP10 block 3, USP8 inh -8, USP30 block -54, USP7 inh -15, USP28 inh -10 and USP17 block -7.
Screening COc1ccc(Cl)cc1NC(=O)Cn1cnc(S(=O)(=O)N2CCC(C)CC2)c1 returned USP10 block 0, USP8 inh 11, USP30 block 7, USP7 inh -4, USP28 inh -2 and USP17 block 0.
`O=C(Cc1n[nH]c(Cc2ccc(F)cc2)n1)NC1CCCCCC1` gave USP10 block -2, USP8 inh 42*, USP30 block 3, USP7 inh -27, USP28 inh 4 and USP17 block 9.
CCC(=O)Oc1cn(-c2ccc(C(C)C)cc2)c2nc(CC)n3c4ccccc4nc3c12 was read as USP10 block -3, USP8 inh 47*, USP30 block -24, USP7 inh 2, USP28 inh -7 and USP17 block 4.
`O=C(NC1CCCC1)N1CC[C@@H]2CN(Cc3ccncc3)S(=O)(=O)[C@@H]2CC1` gave USP10 block 1, USP8 inh 3, USP30 block -103, USP7 inh 7, USP28 inh 0 and USP17 block 6.
`Cc1cc(N)n(-c2nc3ccccc3s2)n1` gave USP10 block 0, USP8 inh -122, USP30 block 41*, USP7 inh 1, USP28 inh 17 and USP17 block 36*.
Screening CC(=O)Nc1c(-c2ccc3c(c2)OCO3)c(=O)c2ccccc2n1C returned USP10 block 0, USP8 inh 21, USP30 block 49*, USP7 inh 4, USP28 inh 5 and USP17 block 12.
Cc1cccc(C)c1NC(=O)CN1C(=O)CC(c2ccccc2)=Nc2ccccc21 was read as USP10 block 39*, USP8 inh -11, USP30 block 9, USP7 inh 3, USP28 inh -13 and USP17 block 4.
O=c1[nH]c(C2CCN(S(=O)(=O)c3cccc4ccccc34)CC2)nc2c1nnn2Cc1ccccc1Cl was read as USP10 block 24, USP8 inh 3, USP30 block 31*, USP7 inh 13, USP28 inh 33* and USP17 block 2.
For Cn1c2ccc(F)cc2c2ncn(CCN3CCOCC3)c(=O)c21 the results were USP10 block 5, USP8 inh 25, USP30 block 14, USP7 inh 5, USP28 inh 4 and USP17 block 10.
For COc1ccc2c(c1)CCc1c-2n[nH]c1C(=O)N1CCC(Cc2ccccc2)CC1 the results were USP10 block 10, USP8 inh -8, USP30 block 6, USP7 inh 11, USP28 inh 1 and USP17 block 9.
`Cc1cc(NC(=O)Cn2c(=O)n(CCC(=O)N3CC=C(c4ccccc4)CC3)c(=O)c3ccccc32)n[nH]1` gave USP10 block 23, USP8 inh 68*, USP30 block 21, USP7 inh 8, USP28 inh 6 and USP17 block 2.
`Cc1cccc(C(=O)N2CCc3cc(-c4csc(NC(=O)CNc5ccccc5)n4)ccc32)c1` gave USP10 block 8, USP8 inh 30, USP30 block -40, USP7 inh -19, USP28 inh -11 and USP17 block 31*.
`C1CNCC(CCc2nc(N3CCCC3)nc3c2CNCC3)C1` (centres undefined) gave USP10 block -3, USP8 inh -46, USP30 block 25, USP7 inh 9, USP28 inh 31* and USP17 block -8.
`O=C1N[C@@H](Cc2ccccc2)C(=O)N2[C@H]3Nc4ccccc4[C@@]3([C@]34C[C@H]5C(=O)N[C@@H](Cc6ccccc6)C(=O)N5[C@H]3Nc3ccccc34)C[C@@H]12` gave USP10 block 16, USP8 inh 12, USP30 block 49*, USP7 inh 11, USP28 inh 22 and USP17 block 53*.
`O=C(COc1ccccc1)N1CCc2[nH]nc(-c3ccc(Cl)cc3)c2C1` gave USP10 block 0, USP8 inh -7, USP30 block -24, USP7 inh -63, USP28 inh -7 and USP17 block -10.
O=C(Nc1ccc2c(c1)OCCO2)C1CCN(C(=O)c2ccccc2)CC1 was read as USP10 block 5, USP8 inh 0, USP30 block 21, USP7 inh -9, USP28 inh 76* and USP17 block 13.
O=C(CCc1ccc(S(=O)(=O)N2CCOCC2)cc1)Nc1ccc2c(c1)OCCO2 was read as USP10 block 6, USP8 inh -6, USP30 block 4, USP7 inh 6, USP28 inh 61* and USP17 block -7.
For C/C1=C/C=C/C=C\[C@H](C)[C@@H](O)CC(=O)/C(C)=C/C[C@H](O)/C=C/[C@H](C)[C@H](O)[C@@H](C)/C=C(\C)C(=O)c2c(O)c(C)cc3c2C(=O)C=C(NC1=O)C3=O the results were USP10 block -8, USP8 inh -124, USP30 block -284, USP7 inh -53, USP28 inh -47 and USP17 block 21.
Screening COc1ccc(S(=O)(=O)NCC(C)(C)SCc2ccc(F)cc2)cc1 returned USP10 block 10, USP8 inh 10, USP30 block 31*, USP7 inh -3, USP28 inh 8 and USP17 block 21.
O=C1[C@@H]2Cc3c([nH]c4ccccc34)C(CCc3ccccc3)N2C(=O)CN1C1CC1 (some centres undefined) was read as USP10 block -4, USP8 inh -21, USP30 block -87, USP7 inh -3, USP28 inh -12 and USP17 block -26.
O=C(Nc1nc2c(s1)CCCC2C(=O)NCc1ccncc1)c1ccc2c(c1)OCO2 (centres undefined) was read as USP10 block -1, USP8 inh -141, USP30 block 7, USP7 inh -8, USP28 inh 38* and USP17 block -15.
